Data from the supplement of paper PMC7411054.
Counter-ions that a name gives are not always drawn.

Legend:
Experiment in all cases: phenotypically active (imaging signature differs from DMSO and reproducible) at any of 0.3-9 uM (binary (1 = active, 0 = inactive)); higher = active
Settings in all cases: treatment time: 24 h
[1] = test system: A549-ACTB-RAB5A
Method in brief: (§1)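 After 24 h at 0.3, 1, 3 or 9 µM, with four wells per treatment, fifteen gene-edited A549, HepG2 and WPMY1 reporter lines carrying BFP, GFP and RFP/FusionRed were imaged live. Each well's live-cell features were expressed relative to solvent control wells. Deviation required ≥3 of 4 wells past the 95th percentile of control Euclidean distances, and reproducibility a median replicate Pearson correlation over the 95th percentile of non-replicates. Phenotypic activity rested on both.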

[2] = test system: A549-CANX-COX4
Method in brief: as §1

[3] = test system: A549-GM130-SQSTM1
Method in brief: as §1

[4] = test system: A549-TP53BP1-CLTA
Method in brief: as §1

[5] = test system: A549-TUBA1B-RELA
Method in brief: as §1

[6] = test system: HepG2-ACTB-RAB5A
Method in brief: as §1

[7] = test system: HepG2-CANX-COX4
Method in brief: as §1

[8] = test system: HepG2-GM130-SQSTM1
Method in brief: as §1

[9] = test system: HepG2-TP53BP1-CLTA
Method in brief: as §1

[10] = test system: HepG2-TUBA1B-RELA
Method in brief: as §1

[11] = test system: WPMY1-ACTB-RAB5A
Method in brief: as §1

[12] = test system: WPMY1-CANX-COX4
Method in brief: as §1

[13] = test system: WPMY1-GM130-SQSTM1
Method in brief: as §1

[14] = test system: WPMY1-TP53BP1-CLTA
Method in brief: as §1

[15] = test system: WPMY1-TUBA1B-RELA
Method in brief: as §1

Measured: phenotypically active

C/C=C1/C[N+]2(C)CC[C@]34C(=C(C=O)[C@H]1C[C@@H]32)Nc1ccccc14 (stereo not given in full) [Fluorocurarine chloride]
inactive: [1] 0 | [2] 0 | [3] 0 | [4] 0 | [5] 0 | [6] 0 | [7] 0 | [8] 0 | [9] 0 | [10] 0 | [11] 0 | [12] 0 | [13] 0 | [14] 0 | [15] 0

N#CC(C#N)=Cc1ccc(O)c(O)c1
inactive: [1] 0 | [2] 0 | [3] 0 | [4] 0 | [5] 0 | [6] 0 | [7] 0 | [8] 0 | [9] 0 | [10] 0 | [11] 0 | [12] 0 | [13] 0 | [14] 0 | [15] 0

C=CCC1(C(C)C#CCC)C(=O)NC(=O)N(C)C1=O (stereo not given) [methohexital]
inactive: [1] 0 | [2] 0 | [3] 0 | [4] 0 | [5] 0 | [6] 0 | [7] 0 | [8] 0 | [9] 0 | [10] 0 | [11] 0 | [12] 0 | [13] 0 | [14] 0 | [15] 0

c1cncc(C2CC3CCN2CC3)c1 (stereo not given) [RJR 2429 dihydrochloride]
inactive: [1] 0 | [2] 0 | [3] 0 | [4] 0 | [5] 0 | [6] 0 | [7] 0 | [8] 0 | [9] 0 | [10] 0 | [11] 0 | [12] 0 | [13] 0 | [14] 0 | [15] 0

N[C@H]1C[C@@H]1c1ccccc1 [tranylcypromine]
inactive: [1] 0 | [2] 0 | [3] 0 | [4] 0 | [5] 0 | [6] 0 | [7] 0 | [8] 0 | [9] 0 | [10] 0 | [11] 0 | [12] 0 | [13] 0 | [14] 0 | [15] 0

CCN1C[C@@]2(COC)C3[C@@H](OC)[C@H]4[C@H]1C3([C@@H]1C[C@@]3(O)[C@H](OC(=O)c5ccccc5)[C@@H]1[C@]4(OC(C)=O)[C@@H](O)[C@@H]3OC)[C@H](OC)C[C@H]2O [Aconitine]
inactive: [1] 0 | [2] 0 | [3] 0 | [4] 0 | [5] 0 | [6] 0 | [7] 0 | [8] 0 | [9] 0 | [10] 0 | [11] 0 | [12] 0 | [13] 0 | [14] 0 | [15] 0

C=C1[C@H]2C[C@@]3([C@@H]1O)[C@@H](C[C@@H]2O)[C@]12[C@@H]4C[C@H]3[C@H]1N(CC)C[C@]4(C)CC[C@@H]2O [Napelline]
inactive: [1] 0 | [2] 0 | [3] 0 | [4] 0 | [5] 0 | [6] 0 | [7] 0 | [8] 0 | [9] 0 | [10] 0 | [11] 0 | [12] 0 | [13] 0 | [14] 0 | [15] 0

OCC[N+]12CN3CN(CN(C3)C1)C2
inactive: [1] 0 | [2] 0 | [3] 0 | [4] 0 | [5] 0 | [6] 0 | [7] 0 | [8] 0 | [9] 0 | [10] 0 | [11] 0 | [12] 0 | [13] 0 | [14] 0 | [15] 0

CC(C)[C@H]1C(=O)O[C@@H]2CCN3CC=C(COC(=O)[C@](C)(O)[C@@]1(C)O)[C@H]23 [Trichodesmine]
inactive: [1] 0 | [2] 0 | [3] 0 | [4] 0 | [5] 0 | [6] 0 | [7] 0 | [8] 0 | [9] 0 | [10] 0 | [11] 0 | [12] 0 | [13] 0 | [14] 0 | [15] 0

NCC1(CC(=O)O)CCCCC1 [gabapentin]
inactive: [1] 0 | [2] 0 | [3] 0 | [4] 0 | [5] 0 | [6] 0 | [7] 0 | [8] 0 | [9] 0 | [10] 0 | [11] 0 | [12] 0 | [13] 0 | [14] 0 | [15] 0

CC(C)N(CCC(C(N)=O)(c1ccccc1)c1ccccn1)C(C)C (stereo not given) [disopyramide]
inactive: [1] 0 | [2] 0 | [3] 0 | [4] 0 | [5] 0 | [6] 0 | [7] 0 | [8] 0 | [9] 0 | [10] 0 | [11] 0 | [12] 0 | [13] 0 | [14] 0 | [15] 0

C[C@@H]1O[C@H](C[N+](C)(C)C)C[C@H]1O [(+)-Muscarine iodide]
inactive: [1] 0 | [2] 0 | [3] 0 | [4] 0 | [5] 0 | [6] 0 | [7] 0 | [8] 0 | [9] 0 | [10] 0 | [11] 0 | [12] 0 | [13] 0 | [14] 0 | [15] 0

C=C[C@H]1C[N@@]2CC[C@H]1C[C@H]2[C@H](O)c1ccnc2ccccc12 [(-)-Cinchonidine]
inactive: [1] 0 | [2] 0 | [3] 0 | [4] 0 | [5] 0 | [6] 0 | [7] 0 | [8] 0 | [9] 0 | [10] 0 | [11] 0 | [12] 0 | [13] 0 | [14] 0 | [15] 0

C/C=C1\CN2CC[C@]34c5cc(OC)ccc5N5C(=O)C(O)OC[C@@H]([C@H]53)[C@H]1C[C@H]24 (stereo not given in full) [10-Methoxy-o-demethyltsilanine]
inactive: [1] 0 | [2] 0 | [3] 0 | [4] 0 | [5] 0 | [6] 0 | [7] 0 | [8] 0 | [9] 0 | [10] 0 | [11] 0 | [12] 0 | [13] 0 | [14] 0 | [15] 0

CCCC(C)C1(CC)C(=O)N=C(S)NC1=O (stereo not given) [thiopental]
inactive: [1] 0 | [2] 0 | [3] 0 | [4] 0 | [5] 0 | [6] 0 | [7] 0 | [8] 0 | [9] 0 | [10] 0 | [11] 0 | [12] 0 | [13] 0 | [14] 0 | [15] 0

CN1CCc2cc3c(cc2[C@H]1[C@@H]1OC(=O)c2c1ccc1c2OCO1)OCO3 [bicuculine]
inactive: [1] 0 | [2] 0 | [3] 0 | [4] 0 | [5] 0 | [6] 0 | [7] 0 | [8] 0 | [9] 0 | [10] 0 | [11] 0 | [12] 0 | [13] 0 | [14] 0 | [15] 0

CC(C)[N+](C)(CCC(C(N)=O)(c1ccccc1)c1ccccc1)C(C)C [isopropamide-iodide]
inactive: [1] 0 | [2] 0 | [3] 0 | [4] 0 | [5] 0 | [6] 0 | [7] 0 | [8] 0 | [9] 0 | [10] 0 | [11] 0 | [12] 0 | [13] 0 | [14] 0 | [15] 0

COc1ccc2c(c1O)-c1c(OC)c(OC)cc3c1[C@H](C2)N(C)CC3 [Isocorydine (+)]
inactive: [1] 0 | [2] 0 | [3] 0 | [4] 0 | [5] 0 | [6] 0 | [7] 0 | [8] 0 | [9] 0 | [10] 0 | [11] 0 | [12] 0 | [13] 0 | [14] 0 | [15] 0

C=C[C@]12CN(C)[C@@H]3[C@H]4CO[C@H](C[C@H]41)[C@]1(C(=O)Nc4ccccc41)[C@@H]32 [Gelsemine]
inactive: [1] 0 | [2] 0 | [3] 0 | [4] 0 | [5] 0 | [6] 0 | [7] 0 | [8] 0 | [9] 0 | [10] 0 | [11] 0 | [12] 0 | [13] 0 | [14] 0 | [15] 0

O=C1CCC[C@@H]2[C@H]3CCCN4CCC[C@@H](CN12)[C@@H]34 [Matrine]
inactive: [1] 0 | [2] 0 | [3] 0 | [4] 0 | [5] 0 | [6] 0 | [7] 0 | [8] 0 | [9] 0 | [10] 0 | [11] 0 | [12] 0 | [13] 0 | [14] 0 | [15] 0

CCN1C[C@]2(COC)CC[C@H](O)[C@]34[C@@H]5C[C@H]6[C@H](OC)[C@@H]5[C@](O)(C[C@@H]6OC)[C@](O)([C@H]13)[C@@H](OC)[C@H]24 [Delsoline]
inactive: [1] 0 | [2] 0 | [3] 0 | [4] 0 | [5] 0 | [6] 0 | [7] 0 | [8] 0 | [9] 0 | [10] 0 | [11] 0 | [12] 0 | [13] 0 | [14] 0 | [15] 0

Fc1ccccc1C1=NCC(=S)N(CC(F)(F)F)c2ccc(Cl)cc21 [quazepam]
inactive: [1] 0 | [2] 0 | [3] 0 | [4] 0 | [5] 0 | [6] 0 | [7] 0 | [8] 0 | [9] 0 | [10] 0 | [11] 0 | [12] 0 | [13] 0 | [14] 0 | [15] 0

CCOC(=O)C1(c2ccccc2)CCN(C)CC1 [meperidine]
inactive: [1] 0 | [2] 0 | [3] 0 | [4] 0 | [5] 0 | [6] 0 | [7] 0 | [8] 0 | [9] 0 | [10] 0 | [11] 0 | [12] 0 | [13] 0 | [14] 0 | [15] 0
